High-throughput results: PubChem, Sanford-Burnham Center for Chemical Genomics
TROY NFkB inh: inhibitors of TROY-driven NF-kB signaling, primary screen, Q293 LMP1-TROYcd cells, NF-kB luciferase, uHTS; Q293 LMP1-TROYcd NF-kB luciferase reporter, 4 h; inhibition, % at 10 µM; hit rate 0.98% among 360,000;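 active = compounds whose plate-normalised and pattern-corrected inhibition of the luciferase reporter signal at the single screening dose is 50% or more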
TWEAK Fn14 block: inhibitors of TWEAK-Fn14 signaling, primary screen, luciferase reporter cells, uHTS; inhibition, % at 10 µM; hit rate 2% among 360,000; AID 1159606, 2016; TWEAK-stimulated Fn14 reporter cells, luciferase luminescence, 8 h; in the data active = inhibition above about 50%
Peg3 promoter: Peg3 promoter-driven luciferase inhibitors, primary screen, cell-based, HeLa, luciferase luminescence | HeLa PEG-Prom luciferase reporter, overnight | inhibition, % at 20 µM | hit rate 1.7% among 360,000;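 active = inhibition of at least 50% at 20 µM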
CF NFkB block: inhibitors of PAF-induced NF-kB signaling, primary screen, cell-based, GFP fluorescence, uHTS; KKLEB NF-kB-GFP reporter, GFP fluorescence overnight; inhibition, % at 5 µM; hit rate 0.86% among 360,000; AID 588850, 2011;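 active = at least 50% inhibition at 5 µM, scaled per plate between neutral and stimulator controls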;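 also: PAF is a Pseudomonas aeruginosa culture filtrate used as stimulus; plate controls were PAF-stimulated DMSO wells for no effect and unstimulated DMSO wells for full effect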
KKLEB cytotox: cytotoxicity in KKLEB CF airway cells, primary screen, cytotoxicity control for CF NF-kB inhibitor project, cell-based, uHTS, fluorescence assay plates | activity change (cytotoxicity), % at 5 µM | AID 602141, 2011 | KKLEB CF airway cells viability, ATPlite luminescence, overnight; stronger effect = lower value; cells stimulated with P. aeruginosa culture filtrate | hit rate 0.36% among 360,000;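 active = corrected activity change at or below -50% at 5 µM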
HIF-2a block: HIF-2a reporter inhibitors, primary screen, luminescence, 786-0 RCC cells. 786-0 RCC cells HIF-2a reporter, luciferase luminescence, overnight. inhibition, % at 18.8 µM. hit rate 0.72% among 360,000. AID 624352, 2012;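 active = inhibition of the luminescence signal of 40% or more relative to plate controls, in a single-dose primary screen at 18.75 µM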
Starred values were filed as active, the others as inactive. This is a sample that favours compounds with a hit; in the whole collection about 4% have one here.

Screening COC(=O)C1C(C(=O)OC)C1(c1ccccc1)c1ccccc1 (centres undefined) returned TROY NFkB inh -4, TWEAK Fn14 block 31, Peg3 promoter 7, CF NFkB block 11, KKLEB cytotox -11 and HIF-2a block 10.
For c1ccc(CNc2nc(NCCc3ccncc3)c3sccc3n2)cc1 the results were TROY NFkB inh 43, TWEAK Fn14 block 28, Peg3 promoter 54*, CF NFkB block 6, KKLEB cytotox -6 and HIF-2a block 2.
For O=C(Nc1ccc(F)cc1)c1nn(-c2ccccc2)c(=O)cc1Cl the results were TROY NFkB inh 19, TWEAK Fn14 block 55*, Peg3 promoter 99*, CF NFkB block 8, KKLEB cytotox -8 and HIF-2a block 39.
CC[C@]1(C(=O)OC)[C@H]2C(=O)N(C)C(=O)[C@H]2[C@H]2CN=C(SC)N21 was read as TROY NFkB inh 0, TWEAK Fn14 block 6, Peg3 promoter 18, CF NFkB block 12, KKLEB cytotox 11 and HIF-2a block 1.
For CC(C)N(C(=O)CN1CCN(C(=O)C2COc3ccccc3O2)CC1)C(C)C (centres undefined) the results were TROY NFkB inh 3, TWEAK Fn14 block 6, Peg3 promoter 1, CF NFkB block 2, KKLEB cytotox -9 and HIF-2a block 6.
Screening Cc1sc2ncnc(NCC3COc4ccccc4O3)c2c1C (centres undefined) returned TROY NFkB inh 41, TWEAK Fn14 block 57*, Peg3 promoter -5, CF NFkB block 11, KKLEB cytotox -2 and HIF-2a block -27.
O=C(Cc1ccccc1Cl)Nc1cccc(S(=O)(=O)N2CCOCC2)c1 was read as TROY NFkB inh 81*, TWEAK Fn14 block 90*, Peg3 promoter 20, CF NFkB block 7, KKLEB cytotox 2 and HIF-2a block 21.
`O=S1(=O)CC(N2CCCC2)CN1Cc1ccccc1` (centres undefined) gave TROY NFkB inh -3, TWEAK Fn14 block 0, Peg3 promoter 1, CF NFkB block 1, KKLEB cytotox -2 and HIF-2a block 11.
Screening O=C(Nc1cc(Sc2ccccn2)cc([N+](=O)[O-])c1)c1cccc(Cl)c1 returned TROY NFkB inh 47, TWEAK Fn14 block 78*, Peg3 promoter 45, CF NFkB block 4, KKLEB cytotox -12 and HIF-2a block 4.
COc1ccc2c(c1OC)CN(C)CCc1cc3c(cc1C(O)C2)OCO3 (centres undefined) was read as TROY NFkB inh 14, TWEAK Fn14 block 12, Peg3 promoter -3, CF NFkB block 3, KKLEB cytotox -3 and HIF-2a block 7.
Screening CCCCCc1cc(=O)oc2c(C(CCN3CCCC(C)C3)c3cc(OC)c(OC)c(OC)c3)c(OC)cc(OC)c12 (centres undefined) returned TROY NFkB inh 15, TWEAK Fn14 block -18, Peg3 promoter 101*, CF NFkB block 17, KKLEB cytotox -10 and HIF-2a block 11.
For O=C1C=C(O)c2c(O)cc(O)c(O)c2C1=O the results were TROY NFkB inh 6, TWEAK Fn14 block 70*, Peg3 promoter 8, CF NFkB block 18, KKLEB cytotox -23 and HIF-2a block 10.
Screening Cc1ccc2c(c1)[nH]c1c(N3CCN(Cc4ccccc4)CC3)ncnc12 returned TROY NFkB inh 68*, TWEAK Fn14 block 96*, Peg3 promoter 29, CF NFkB block -14, KKLEB cytotox -15 and HIF-2a block -6.
`COc1ccc(CN(C(=O)CSc2nnc(-c3ccccc3C)o2)c2ccc(F)cc2)cc1` gave TROY NFkB inh -17, TWEAK Fn14 block 17, Peg3 promoter 31, CF NFkB block 16, KKLEB cytotox -11 and HIF-2a block -2.
`c1c2c(cc3sc(N4CCCCC4)nc13)OCO2` gave TROY NFkB inh -31, TWEAK Fn14 block 73*, Peg3 promoter -113, CF NFkB block -8, KKLEB cytotox 0 and HIF-2a block -52.
`Nn1c(=S)[nH]c2sc3c(c2c1=O)CCCC3` gave TROY NFkB inh 75*, TWEAK Fn14 block 53*, Peg3 promoter -2, CF NFkB block 17, KKLEB cytotox -3 and HIF-2a block -6.
